About 83,000 compounds went through this panel and 20% of them were active in at least one assay; those are over-represented in the sample as a whole.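 Results are percent growth after 48 hours of single-concentration exposure. 100 means growth as in untreated cells, lower positive values show inhibition; negative values down to -100 show cell death.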 Active and inactive are the calls of the source. How the source made its calls: active means growth percent below 10; inactive means the rest.

The subject of this assay is MDA-MB-468 breast. Briefly: NCI-60 one-dose screen, 48 h (100 = growth as untreated, 0 = no growth, -100 = all killed). The note with it: 10 µM unless noted.
Regarding `CCOC(=O)c1sc(-c2ccc(OS(=O)(=O)C[C@]34CCC(CC3=O)C4(C)C)c(C=O)c2)nc1C`, the growth was 3.2% (active).

`COc1ccc(/C=C/c2nc(NCCCN(C)C)c3ccccc3n2)cc1`: the growth is -43.8% (active).

For `CSc1nc2sc3cc(Cl)c(Cl)cc3n2c(=N)c1C#N`, the growth is 72.6% (inactive).

For `O=c1[nH]c(=O)n(C2C[C@@H](O)[C@@H](CO)O2)cc1F` (stereo not given in full), the growth was -3.59% (active).

As to `O=S(=O)(Oc1ccc(-c2ccc3sccc3c2)cc1)c1ccc(F)cc1`, the growth is 86.9% (inactive).

As for `CC12O[C@H](C[C@@H](OC(=O)c3ccccc3)[C@H]1O)n1c3ccccc3c3c4c(c5c6ccccc6n2c5c31)C(=O)NC4=O`, the growth is 81.1% (inactive).

`O=C(Nc1ccc(-n2ccc3c(NC(=O)c4ccccc4)nccc32)cc1)c1ccc(N2CCOCC2)c(C(F)(F)F)c1`: the growth was 42.7% (inactive).

On to `Cn1cc(-c2nonc2-c2c[nH]c3ccc(Br)cc23)c2cc(Br)ccc21`, for which the growth is 21% (inactive).

Take `NC(CCCC(N)C(=O)c1ccccc1)C(=O)O` (stereo not given): the growth was 113% (inactive).

For the molecule `COc1cc(OC)c(NC(=O)c2cc3ccccc3cc2O)cc1Cl`, the growth is 75.7% (inactive).

In the case of `O=C(Nc1cccc(Cl)c1)Nc1cc2ncncc2cc1OCc1cccc(F)c1`, the growth was -2.43% (active).

`COC(=O)c1nc(=S)[nH]c(C(=O)OC)c1C(=O)c1ccccn1`: the growth is 19.3% (inactive).

As to `NC(=S)NN=C1CCCC1`, the growth was 14.1% (inactive).

`Cc1ccc(-c2nc3nc(-c4ccccc4)nc(N4CCNCC4)c3o2)cc1`: the growth is -87.2% (active).

As to `COc1ccc(/C=C2\SC(=Nc3cc(C)[nH]n3)NC2=O)cc1`, the growth was 82.6% (inactive).

As for `COc1ccc2c(c1)oc1c(C)c3c(c(C)c12)C(=O)N(CCN1CCOCC1)C3=O`, the growth was 106% (inactive).

As for `C/C=C\COc1cc(C)c(Cl)cc1Cl`, the growth is 91.5% (inactive).

Turning to `O=[N+]([O-])c1ccc2nc3c4ccccc4c4ccccc4c3nc2c1`, the growth is 75.2% (inactive).

Regarding `COc1ccc(NC(=O)c2cc3ccccc3nc2Nc2cc(OC)c(OC)c(OC)c2)cc1`, the growth is 75.2% (inactive).

As for `COc1cccc2c1CN(C(=O)c1ccc(O)c(C(=O)N3Cc4ccc(OCCC[P+](c5ccccc5)(c5ccccc5)c5ccccc5)cc4C3)c1)C2`, the growth was -2.86% (active).

As for `Cc1nnc(NC(=O)c2nc(S(=O)(=O)Cc3ccc(F)cc3)ncc2Cl)s1`, the growth is -15.1% (active).

With `CC1CCN(C(=S)SCC(=O)NC(=O)c2ccccc2)CC1`, the growth was 119% (inactive).

For the molecule `COc1ccc(/C=C/C(=O)c2cccc(NS(C)(=O)=O)c2)cc1`, the growth is 47% (inactive).

For `CCOC(=O)N1C/C(=C/c2ccc(Cl)cc2)C(=O)/C(=C/c2ccc(Cl)cc2)C1`, the growth was 33.1% (inactive).

Consider `O=C(Nc1ccc(Cl)cc1)Nc1nc2ccc(OC(F)(F)F)cc2o1`, for which the growth was 89% (inactive).

In the case of `O=C(Nc1ccc(-n2cc(-c3ccncc3)c(-c3ccc(O)c(Cl)c3)n2)cc1)c1ccc(Cl)c(Cl)c1`, the growth was 39.9% (inactive).

In the case of `O=S(=O)(NCCCNc1nccc(-c2[nH]c(-c3ccccc3)nc2-c2ccc(F)c(O)c2)n1)c1cccc(F)c1`, the growth is 66.5% (inactive).

In the case of `O=[N+]([O-])c1c(Cl)ncnc1Cl`, the growth was 101% (inactive).

For `CC(=O)Nc1nc(C)c(C(=O)NNC=O)s1`, the growth was 116% (inactive).

Regarding `COc1ccc(-c2ncc(-c3ccccc3)[nH]2)cc1OC`, the growth was 89.1% (inactive).

`O=c1ccc2ccccc2o1`: the growth is 114% (inactive).

In the case of `C[C@@H](Oc1cc(-n2cnc3ccc(CN4CCN(C)CC4)cc32)sc1C(N)=O)c1ccccc1C(F)(F)F`, the growth was 6.59% (active).

`O=C(/C=C/c1ccccc1)Nc1ncc(Cc2ccccc2Cl)s1`: the growth is 8.79% (active).

`c1cn2cc(-c3ccc4ncn(C5CCCCC5)c4c3)nc(-c3ccc4c(c3)ncn4C3CCCCC3)c2n1`: the growth was -20.2% (active).

As for `COc1cc2oc(-c3cccc(C(=O)Nc4ccccc4)c3)cc(=O)c2c(O)c1OC`, the growth is 69.4% (inactive).

`O=C1c2ccccc2OC=C(c2ccccc2)N1CCCCNc1ccc(F)cc1`: the growth is 76.3% (inactive).

On to `CN(Cc1ccccc1)c1nc(Cl)c(C2CC(c3ccccc3)=NN2c2ccccc2)s1` (stereo not given), for which the growth is 98.7% (inactive).

In the case of `C=CCC(OC(C)=O)c1ccc(OC)c(OC)c1` (stereo not given), the growth is 125% (inactive).

Turning to `O=S(=O)(CC(O)(c1ccccc1)c1ccccc1)CC(O)(c1ccccc1)c1ccccc1`, the growth was 77.4% (inactive).

For `O=c1nc(N2CCOCC2)oc2c(-c3cccc4ccccc34)cccc12`, the growth is 76.5% (inactive).

The values above are taken from PubChem BioAssay (NCI).
